# High-throughput results (PubChem)
# An excerpt weighted towards active compounds, which were near 0.85% of everything screened.
# eLon inh = inhibitors of E. coli Lon protease, primary screen, biochemical, fluorescence polarization; P0A9M0; purified E. coli Lon protease; inhibition, % at 7.94 µM; 360,000 compounds, 0.42% hits; AID 602123, 2011; in the data active means inhibition above about 13%, passing the limit was not always enough;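 further: 0% = enzyme with probe and DMSO and 100% = no enzyme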
# Target sequence (P0A9M0 whole entry, looked up): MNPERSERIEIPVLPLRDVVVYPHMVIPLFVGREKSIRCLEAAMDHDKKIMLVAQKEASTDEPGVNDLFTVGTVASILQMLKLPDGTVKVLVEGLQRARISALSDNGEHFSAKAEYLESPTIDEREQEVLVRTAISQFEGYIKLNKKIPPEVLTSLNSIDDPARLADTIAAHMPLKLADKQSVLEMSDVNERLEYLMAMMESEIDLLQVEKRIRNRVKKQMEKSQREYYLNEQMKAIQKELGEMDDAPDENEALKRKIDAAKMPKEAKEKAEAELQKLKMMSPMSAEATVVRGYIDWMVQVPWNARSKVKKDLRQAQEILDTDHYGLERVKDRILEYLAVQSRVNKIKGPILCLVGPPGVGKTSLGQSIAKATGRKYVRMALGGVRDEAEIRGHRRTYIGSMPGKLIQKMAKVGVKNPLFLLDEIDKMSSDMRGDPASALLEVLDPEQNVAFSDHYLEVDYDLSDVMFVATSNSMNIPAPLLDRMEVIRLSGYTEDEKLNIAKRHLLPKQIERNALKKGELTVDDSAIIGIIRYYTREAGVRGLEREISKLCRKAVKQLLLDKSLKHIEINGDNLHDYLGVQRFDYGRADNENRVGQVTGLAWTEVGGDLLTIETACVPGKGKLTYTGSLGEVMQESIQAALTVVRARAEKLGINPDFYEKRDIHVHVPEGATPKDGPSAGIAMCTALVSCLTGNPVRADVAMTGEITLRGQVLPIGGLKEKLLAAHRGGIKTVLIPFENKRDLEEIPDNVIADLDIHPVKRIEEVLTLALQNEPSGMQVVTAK
# ZTA counter = ZTA (EBV) inhibition in EBNA-1 counter-screen. inhibition, % at 11 µM. ZTA-DNA binding, fluorescence polarization. 320,000 compounds, 0.15% hits. P03206. AID 2234; in the data active means inhibition above about 33%
# Keap1-Nrf2 PPI = Keap1-Nrf2 protein-protein interaction inhibitors, primary screen, biochemical, fluorescence polarization, single point. Kelch-like ECH-associated protein 1 (Homo sapiens), Q14145. Keap1 Kelch-Nrf2 peptide fluorescence polarization, 1536-well. inhibition, % at 9.4 µM. 340,000 compounds, 0.15% hits; in the data active means inhibition above about 12%;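 further: human Keap1 Kelch domain with fluorescein labeled Nrf2 9mer peptide probe; 0% = neutral control wells and 100% = peptide positive control; higher means more block of Keap1 binding to Nrf2 peptide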
# C-LANA FP = inhibitors of KSHV C-LANA binding to DNA, primary screen, biochemical, fluorescence polarization, FAM-LBS DNA, MBP-C-LANA, single point; Kaposi's sarcoma herpesvirus LANA C-terminal domain (residues 932-1162) DNA binding; inhibition, % at 9 µM; 340,000 compounds, 0.078% hits;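 active means highest replicate inhibition at or above 60% at 9 µM, even if other replicates fall short; inactive means all replicates below 60% inhibition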;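 further: 0% = neutral control wells and 100% = 4 µM acridine orange control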
# EBNA-1 inhibitor = EBNA-1 DNA-binding inhibitors, primary screen, biochemical, fluorescence polarization; inhibition, % at 14.8 µM; 300,000 compounds, 0.34% hits; AID 1950, 2009; in the data active means inhibition above about 28%
# Keap1 TSA = Keap1 Kelch domain binders by thermal stabilisation, dose response, biophysical, thermal shift, RT-PCR instrument, cherry-pick; shares compounds with Keap1-Nrf2 PPI; delta Tm; active compounds read high; max delta Tm, degrees C; 400 compounds, 8% hits; AID 651823, 2012; in the data active means max delta Tm above about 0.48 degrees C
# Sypro dye melt = Sypro Orange dye melt without protein, dose response, artefact control for Keap1-Nrf2 interaction inhibitor project, biochemical, thermal shift counterscreen, cherry-pick; Sypro Orange dye-only thermal melt, no protein, delta Tm; top dose 26 µM; 140 tested, under 10 active; delta Tm, degrees C (test concentration not listed); shares compounds with Keap1-Nrf2 PPI;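 active means at highest dose tested, delta Tm positive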
# Active calls of the source: *; x = no result shown.
SMILES,eLon inh,ZTA counter,Keap1-Nrf2 PPI,C-LANA FP,EBNA-1 inhibitor,Keap1 TSA,others
O=C(NNc1ncnc2sccc12)c1ccc(Cl)cc1,8,-3,27*,16,1,-0.05,
COc1ccc(Br)cc1CNCC1CCCO1 (centres undefined),-9,-19,36*,19,-11,-0.18,
COc1ccc(Nc2nc3ccccc3nc2-n2nc(C)cc2C)cc1,-8,-6,43*,14,-1,-0.16,
COc1ccc(NC(=S)N2CCN(Cc3ccc(C)cc3)CC2)cc1,-3,-8,26*,-1,-6,-0.07,Sypro dye melt=-30
CCOC(=O)C1CCN(C(=O)Nc2ccc3nc(-c4ccco4)c(-c4ccco4)nc3c2)CC1,13,11,-3,2,4,x,
CCOc1ccc(NC(=O)COC(=O)CCN2C(=O)C3CC=CCC3C2=O)cc1OCC (centres undefined),4,-18,45*,22,x,0.15,
Cc1nc(NS(=O)(=O)c2ccccc2)sc1NC(=O)OCCN(C)C,-5,3,27*,33,8,-0.05,
CCCCN(C(=O)CC1CCCCC1)c1c(N)n(CC(C)C)c(=O)[nH]c1=O,-10,2,50*,x,x,-0.14,
Cc1ccc(S(=O)(=O)Nc2c(NC3CCCCC3)c3ccccc3oc2=O)c(C)c1,-1,-2,-4,-1,0,x,
CCN(CC)c1ccc(C2Nc3cccc4cccc(c34)N2)cc1,-13,17,26*,25,18,-0.02,
CCOc1ccc(CCNC(=O)CCNC(=O)c2ccco2)cc1OCC,2,-4,-3,0,-5,x,
CCCCN1C(=O)/C(=C2/Sc3ccccc3N2C)S/C1=N\c1ncn[nH]1,-70,26,41*,21,-2,-0.07,Sypro dye melt=-28
CCOc1ccc(OCCCC(=O)N(CC)CC(=O)Nc2c(F)cccc2F)cc1,-11,9,36*,23,x,-0.15,Sypro dye melt=-27
OC[C@@H]1CN(Cc2ccncc2)C[C@H](n2cnc3c(NCc4ccncc4)ncnc32)O1,-11,x,x,x,x,x,
CC(Sc1nc2ccccc2s1)C(=O)Nc1nnc(C(C)C)s1 (centres undefined),-1,-4,71*,81*,3,-0.04,
COCCCNC(=O)c1ccccc1Oc1ccccc1,-4,-14,-2,0,-2,x,
CCOc1ccc(/C=N/NC(=O)CCC(=O)Nc2ccc(F)cc2)cc1,-6,-4,-3,0,2,x,
O=C1CCn2c1c(O)c1ccccc1c2=O,37,x,19*,31,x,-0.07,Sypro dye melt=-31
CCC(=O)[C@@H](C)[C@@H](OC(C)=O)[C@H](C)C[C@@H](C)[C@H]1OC(=O)C[C@@]2(O)CC=C(C)C(O2)C(C)=CCCC[C@H](O[C@H]2C[C@@H](OC(N)=O)[C@H](OC(C)=O)[C@@H](C)O2)C=C[C@H](C)C[C@H]1C,-3,x,x,x,x,x,
Cn1nc(-c2ccccc2)c2nc3ccccc3nc21,-5,17,54*,33,0,-0.08,Sypro dye melt=-28
CCCNC(=O)C[C@@H]1C[C@@H]2c3cc(NS(=O)(=O)c4ccc(OC)cc4)ccc3O[C@@H]2[C@@H](CO)O1,-9,x,x,x,x,x,
c1ccc(-n2ncc3c(NCC4CCCO4)ncnc32)cc1 (centres undefined),-7,7,12*,6,13,-0.19,
COc1ccc(-c2cc(=O)c3ccc(O)cc3o2)cc1OC,-2,x,x,x,x,x,
O=C(Cc1ccc(S(=O)(=O)N2CCOCC2)s1)Nc1nc2c(s1)CCCC2,-1,-32,18*,18,-8,0.08,
CCc1ccc(N(CC(=O)Nc2ccccc2C(=O)N2CCCC2)S(C)(=O)=O)cc1,0,-2,-1,0,-7,x,
SMILES,eLon inh,ZTA counter,Keap1-Nrf2 PPI,C-LANA FP,EBNA-1 inhibitor,Keap1 TSA,others
Cc1ccc2nc3n(c(=O)c2c1)-c1ncccc1C(=O)NC3Cc1ccc(O)cc1 (centres undefined),-4,x,x,x,x,x,
Cc1oc2c(cc(NS(=O)(=O)c3ccc(C(C)C)cc3)c3ccccc32)c1C(=O)O,-2,14,20*,35,1,0.52*,
CCCCN(C(=O)c1cc(-c2ccncc2)nc2ccccc12)c1c(N)n(CC(C)C)c(=O)[nH]c1=O,-10,x,3,1,x,x,
CCCc1nc2oc3cc(OC)ccc3c(=O)c2c(=O)n1Cc1ccco1,-8,-7,14*,0,2,-0.19,
Cc1cscc1NC(=O)/C=C/C(=O)O,2,-3,33*,18,0,-0.18,
COc1ccc(CNC(=O)C2(C)Cc3c(-c4cccc(NC(C)=O)c4)ccnc3O2)cc1OC (centres undefined),-7,x,x,x,x,x,
O=C(CSc1ccccc1F)NCC1(N2CCCCC2)CCCCC1,-3,8,7,-2,x,x,
Cc1cc2nc(-c3ccccc3)c(CC(C)(C)C)n2c(C)c1Br,-5,x,x,x,x,x,
CC1(C(=O)NCc2ccc(Cl)cc2)CCN1C(=O)c1cccc(F)c1 (centres undefined),0,x,x,x,x,x,
O=C1C=C(c2cc(F)ccc2F)C[C@@H](c2ccc(F)cc2)C1,2,3,-7,1,x,x,
Cc1ccc(OC(C)C(=O)N(C)Cc2ccccc2)c([N+](=O)[O-])n1 (centres undefined),1,1,3,2,-3,x,
CC(=O)Nc1ccc(NC(=S)NC(=O)c2oc3ccccc3c2C)cc1,0,3,0,-1,3,x,
Cn1c(SCC(=O)c2cc(Cl)c(Cl)s2)nnc1-c1ccco1,-1,-10,32*,19,9,-0.2,
Cc1ccc(C(=O)N/C(=C\c2ccc(-c3ccccc3[N+](=O)[O-])o2)C(=O)NCCCN(C)C)cc1,18,-7,14*,32,4,0.02,
CCN(C(=O)COC(=O)c1ccccc1Cc1ccccc1)C1CCS(=O)(=O)C1 (centres undefined),-2,3,x,x,0,x,
COc1cc2c3nnc(-c4ccc(F)cc4)c-3cn(Cc3ccc(C)cc3)c2cc1OC,-3,7,13*,4,17,-0.06,
CCCCCCOC(=O)C(C#N)c1nc2ccccc2nc1N1CCOCC1 (centres undefined),-12,2,20*,17,-5,-0.12,
C/C(C/C(C)=C1/SC(=S)NC1=O)=C1\SC(=S)NC1=O,-62,x,49*,32,x,2*,
CCN(CC)c1ccc(C2NC(=O)c3ccccc3N2)cc1 (centres undefined),-13,x,-1,0,x,x,
Fc1ccc(-c2nc3ccc(Br)cn3c2Cc2ccccc2C(F)(F)F)cc1,3,x,x,x,x,x,
COCCCNC(=O)c1ccc2c3c(onc13)-c1ccccc1C2=O,2,0,79*,18,-2,-0.19,
O=C(NCCc1ccc(Cl)cc1Cl)c1cccnc1,1,17,-8,0,6,x,
CCOC(=O)c1c(NC(=O)CN2CCN(S(=O)(=O)c3cc(Cl)ccc3Cl)CC2)sc(C(=O)N(C)C)c1C,3,x,27*,17,x,-0.11,
